# G9a inh = blocks human histone lysine methyltransferase G9a | Q96KQ7 | G9a H3K9 monomethylation, AlphaScreen, 2 h | Potency, µM (doses to about 102 µM), for the others: at the top dose activity, negative = inhibition, usual class: inhibitors | 350,000 compounds, 8.8% hits | AID 504332; further: potency means the concentration at half of the fitted maximal effect; on the % scale 0 is the no-effect control and ±100 the full control effect; nearly all actives have a fitted effect of over 75% in size
# Target sequence (Q96KQ7 913-1193 limits assumed): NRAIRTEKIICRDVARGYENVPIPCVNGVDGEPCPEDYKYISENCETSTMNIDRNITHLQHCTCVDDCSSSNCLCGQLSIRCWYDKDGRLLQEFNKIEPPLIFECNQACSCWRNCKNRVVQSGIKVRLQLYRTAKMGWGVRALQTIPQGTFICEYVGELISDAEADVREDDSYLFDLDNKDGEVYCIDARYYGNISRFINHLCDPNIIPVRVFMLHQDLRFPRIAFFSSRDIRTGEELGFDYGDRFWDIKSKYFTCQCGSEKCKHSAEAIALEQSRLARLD
#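 Readings reflect AlphaScreen signal from monomethyl-H3K9 antibody detection. HMT at 20 nM; substrate b-H3K9 500 nM; cofactor SAM 20 uM; 2 h RT reaction; compounds tested as titrations in qHTS with 15 min preincubation.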
# BAZ2B inh = blocks human BAZ2B; AlphaScreen BAZ2B-H3K14Ac peptide displacement; Potency, µM (doses to about 114 µM), inactives show top-dose activity change, negative = inhibition, hits mostly inhibitors; Q9UIF8; AID 504333; 360,000 compounds, 4.4% hits; further: potency means the concentration at half of the fitted maximal effect; on the % scale 0 is the no-effect control and ±100 the full control effect; nearly all actives have a fitted effect of over 60% in size
#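 BAZ2B 50 nM plus b-H3(5-23)K14Ac 50 nM, PBS pH 7.4/0.01% Tween-20, 30 min RT; compound added (max 110 uM), 30 min RT; streptavidin donor/Ni-chelate acceptor beads 10 ug/mL final, 20 min dark; AlphaScreen read.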
# PI5P4Ka inh = blocks human PI5P4K alpha kinase activity; P48426; PI5P4Kalpha enzyme, ADP-Glo luminescence, 60 min; active compounds read low; max response, %; 330,000 compounds, 1.2% hits; AID 652105; active means max response of -50% or lower; inconclusive means between -30% and -50%; inactive means -30% or higher; further: value at the top dose of about 77 µM; on the % scale 0 is the no-effect control and ±100 the full control effect
#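 ADP-Glo luminescence end-point after a 60 min room-temperature kinase reaction. PI5P4Kalpha and substrate in HEPES pH 7.4 buffer with EGTA, 0.1% CHAPS and 5% DMSO; ATP at 5 microM final.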
# PLK1 PBD inh = inhibitors of human PLK1 polo-box domain binding. Plk1 PBD binding of FITC phosphopeptide, fluorescence polarization. Potency, µM, for inactives: max response, negative = inhibition, hits mostly inhibitors. 360,000 compounds, 2.8% hits. AID 720504; further: potency means the concentration at half of the fitted maximal effect; series mostly up to about 57 µM; on the % scale 0 is the no-effect control and ±100 the full control effect; nearly all actives have a fitted effect of over 65% in size
# JMJD2A Tudor inh = blocks the human JMJD2A Tudor domain; O75164; AlphaScreen JMJD2A-Tudor / H3K4me3 peptide binding; Potency, µM (top dose mostly 114 µM), without a hit: at the highest dose activity change, negative = inhibition, most hits filed as inhibitors; 390,000 compounds, 4.4% hits; AID 504339; further: potency means the concentration at half of the fitted maximal effect; on the % scale 0 is the no-effect control and ±100 the full control effect; nearly all actives have a fitted effect of over 50% in size
# HP1b binding inh = inhibitors of HP1-beta chromodomain binding to methylated histone tails. P83916. AlphaScreen HP1-beta / biotin-H3K9me3 peptide binding. 390,000 compounds, 0.56% hits. Potency, µM (titrated, usually from 114 µM), without a hit: at the top dose activity change, negative = inhibition, most hits filed as inhibitors. AID 540317; further: potency means the concentration at half of the fitted maximal effect; nearly all actives have a fitted effect of over 70% in size
# Target sequence (P83916 whole entry, looked up): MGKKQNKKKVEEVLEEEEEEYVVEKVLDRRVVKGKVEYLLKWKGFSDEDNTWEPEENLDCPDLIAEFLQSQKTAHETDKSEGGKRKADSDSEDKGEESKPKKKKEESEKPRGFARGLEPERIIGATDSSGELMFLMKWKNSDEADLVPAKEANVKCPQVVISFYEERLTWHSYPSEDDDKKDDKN
#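 HP1-beta protein (50 nM final) preincubated 30 min at room temperature with biotinylated H3(1-18)K9me3 peptide (50 nM) in PBS pH 7.4, 0.01% Tween-20, then compound added for 30 min. AlphaScreen streptavidin donor/nickel chelate acceptor beads (10 ug/mL final), 30 min dark, luminescence read.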
# * = called active by the depositor; ? = inconclusive; nt = no result given; ! = a repeat was not active; [ ] = another dose, or the depositor's remark. Hits are enriched below; roughly 12% of the tested compounds scored in any of these assays. Unless noted, the call rests on the fitted dose curve; in most records, active means well fitted curve in the direction sought with a large enough effect; inconclusive means small, poorly fitted or top-dose-only effect, or another doubt; inactive means no such curve, though single readings can be large; an effect the other way counts as inactive or inconclusive.
SMILES,G9a inh,BAZ2B inh,PI5P4Ka inh,PLK1 PBD inh,JMJD2A Tudor inh,HP1b binding inh
CCN1CCN(Cc2cccc(Oc3ccccc3)c2)CC1,3.5µM*,32µM*,nt,-14%,3.2µM*,?
COc1ccccc1N1CCN(C2CCN(C(=O)c3cccs3)CC2)CC1,28µM*,-34%,-9,0%,7.1µM*,-53%
CCCCCC[C@H]1C(=O)O[C@H](C)[C@H](NC(=O)c2cccc(NC=O)c2O)C(=O)O[C@@H](C)[C@H]1OC(=O)CC(C)C,1%[21.5 µM],nt,nt,nt,nt,nt
CCOC(=O)[C@]12Cc3cc(Cl)ccc3[C@H]1N(C1CCCCC1)C(=O)c1ccccc12,nt,nt,-10,1.9µM*,nt,nt
COc1ccc(CNC(=O)C(NC(C)=O)C(C)C)cc1OC (stereo unspecified),-4%,5%,1,-4%,-4%,36%
CC1(C)[C@@H](C=C(Cl)Cl)[C@@H]1C(=O)OCc1c(F)c(F)cc(F)c1F,44%[12.7 µM],nt,nt,nt,nt,nt
O=c1c2ccccc2nc(CSc2ncnc3nc[nH]c23)n1-c1ccccc1,?,10%,nt,-7%,32µM*,-32%
O=C(N/N=C/c1c(O)n(C2CCCCC2)c(=S)[nH]c1=O)c1ccccc1,?,-1%,-12,?,79µM*,68%
CC(C)NC(=O)N1CCCC2(CCN(C(=O)Oc3ccccc3)CC2)C1,35%[12.7 µM],nt,nt,nt,nt,nt
O=C1NC(=S)N(c2ccccc2F)C(=O)/C1=C\c1cccs1,1.3µM*,50µM*,-91*,7.5µM*,50µM*,-12%
CCCCCSc1cc(O)c(C(CNC)C(C)C)cc1OC (stereo unspecified),11µM*,?,6,-6%,?,9%
COc1cc(OC)c(OC)cc1CNCCc1cccc(F)c1,-15%,56µM*,3,-11%,7.9µM*,?
NC(=S)/N=C/c1c(O)[nH]c(=O)[nH]c1=O,79µM*,-12%,-60*,-18%,-26%,12%
C=C1CC[C@H](O)C/C1=C/C=C1\CCC[C@]2(C)[C@@H]([C@H](C)CCCC(C)C)CC[C@@H]12,16µM*!,nt,nt,nt,nt,nt
Cc1nc2ccccc2c(=O)n1-c1cc([N+](=O)[O-])cc([N+](=O)[O-])c1,14%[59 µM],-32%,2,-3%,-8%,38%
CN(C)c1ccc(NC(=O)c2sc3nc4c(cc3c2N)N2CCC4CC2)cc1,5µM*,?,nt,nt,-19%,14%
CC(=O)NC(Cc1ccc(N(CCCl)CCCl)cc1)C(=O)O (stereo unspecified),-25%[59 µM],8%,nt,-3%,-10%,25%
O=C(CNC1CCCCC1)N1CCC2(CC1)OCCO2,35µM*,?,nt,-6%,3.2µM*,?
COc1cc2c3cc1Oc1cc(ccc1O)C[C@@H]1c4c(cc(OC)c(O)c4Oc4ccc(cc4)C[C@H]3N(C)CC2)CCN1C,?,45µM*,0,-8%,?,-6%
CCN(CC)CCCN=Cc1c(O)n(CCc2ccc(F)cc2)c(=O)[nH]c1=O,8%,-22%,-15,-10%,-18%,11%
CCCCCSc1cc(OC)c(CCN(C)C)cc1OC,3%[59 µM],45µM*,13,-15%,?,?
CSCCC(c1nnnn1-c1ccc2c(c1)OCCO2)N1CCC(n2c(=O)[nH]c3ccccc32)CC1 (stereo unspecified),nt,nt,1,1%,nt,nt
COc1ccc(CNCCc2ccc(Cl)cc2)c(OC)c1OC,35µM*,?,10,-1%,32µM*,?
O=C(O)COc1ccc(Br)cc1C(c1c(C(=O)O)[nH]c2ccccc12)c1c(C(=O)O)[nH]c2ccccc12,nt,-5%,-8,27µM*,-10%,19%
